The list is not random: actives were taken first. Their share in the collection is about 2%.
UHRF1 MBD2 ctr = UHRF1 methylated DNA binding inhibitors, primary screen, counter-screen for MBD2 inhibitor project, biochemical, TR-FRET, human UHRF1, single concentration. UHRF1 binding to methylated oligo. 370,000 tested, 0.75% active. E3 ubiquitin-protein ligase UHRF1 (Homo sapiens), Q96T88. inhibition, % at 4.4 µM; in the data active means inhibition above about 21%;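 further: UHRF1 SRA domain binding a hemimethylated CpG hairpin DNA probe; 0% = median of test compound wells and 100% = reference inhibitor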
MBD2 inh = inhibitors of MBD2 binding to methylated DNA, primary screen, biochemical, TR-FRET, DNA-binding domain, human | Methyl-CpG-binding domain protein 2 (Homo sapiens), Q9UBB5 | MBD2 binding to methylated oligonucleotide | inhibition, % at 4.4 µM | 370,000 tested, 0.31% active | AID 686964, 2013; in the data active means inhibition above about 13%
Rin1-Abl PPI inh = inhibitors of Rin1-Abl protein binding, primary screen, biochemical, TR-FRET | Tyrosine-protein kinase ABL1 (Homo sapiens) + Ras and Rab interactor 1 (Homo sapiens), … | inhibition, % at 7.35 µM | 360,000 tested, 0.4% active; in the data active means inhibition above about 5%, passing the limit was not always enough
Target sequence (P00519 whole entry, looked up): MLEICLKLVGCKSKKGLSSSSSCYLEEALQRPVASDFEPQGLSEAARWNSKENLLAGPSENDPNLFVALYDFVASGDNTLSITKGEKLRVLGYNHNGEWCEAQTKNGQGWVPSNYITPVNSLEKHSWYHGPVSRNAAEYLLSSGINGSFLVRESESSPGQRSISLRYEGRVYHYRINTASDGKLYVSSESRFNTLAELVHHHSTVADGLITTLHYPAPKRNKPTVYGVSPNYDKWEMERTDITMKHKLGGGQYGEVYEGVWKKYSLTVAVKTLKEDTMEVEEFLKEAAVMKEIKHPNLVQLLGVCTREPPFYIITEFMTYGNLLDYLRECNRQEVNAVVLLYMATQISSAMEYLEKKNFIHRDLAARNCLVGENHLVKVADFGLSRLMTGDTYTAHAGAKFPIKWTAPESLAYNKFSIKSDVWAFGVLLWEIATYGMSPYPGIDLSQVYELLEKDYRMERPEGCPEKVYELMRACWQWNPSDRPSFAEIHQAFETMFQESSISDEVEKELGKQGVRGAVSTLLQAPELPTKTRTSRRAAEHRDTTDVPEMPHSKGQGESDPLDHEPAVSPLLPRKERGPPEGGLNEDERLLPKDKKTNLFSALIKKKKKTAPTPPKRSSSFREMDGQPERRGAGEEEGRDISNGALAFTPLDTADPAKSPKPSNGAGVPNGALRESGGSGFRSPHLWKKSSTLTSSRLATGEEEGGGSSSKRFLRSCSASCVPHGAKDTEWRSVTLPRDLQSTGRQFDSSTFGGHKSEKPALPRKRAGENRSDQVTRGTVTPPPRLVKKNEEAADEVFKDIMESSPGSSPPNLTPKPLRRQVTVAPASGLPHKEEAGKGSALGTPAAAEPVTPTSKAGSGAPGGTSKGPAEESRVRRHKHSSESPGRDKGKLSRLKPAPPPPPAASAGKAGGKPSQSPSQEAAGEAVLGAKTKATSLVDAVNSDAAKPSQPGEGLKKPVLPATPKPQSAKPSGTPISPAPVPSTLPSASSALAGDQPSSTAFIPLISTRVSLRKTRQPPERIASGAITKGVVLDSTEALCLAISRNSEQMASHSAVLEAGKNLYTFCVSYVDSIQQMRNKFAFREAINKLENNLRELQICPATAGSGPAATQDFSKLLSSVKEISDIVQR
Target sequence (Q13671 whole entry, looked up): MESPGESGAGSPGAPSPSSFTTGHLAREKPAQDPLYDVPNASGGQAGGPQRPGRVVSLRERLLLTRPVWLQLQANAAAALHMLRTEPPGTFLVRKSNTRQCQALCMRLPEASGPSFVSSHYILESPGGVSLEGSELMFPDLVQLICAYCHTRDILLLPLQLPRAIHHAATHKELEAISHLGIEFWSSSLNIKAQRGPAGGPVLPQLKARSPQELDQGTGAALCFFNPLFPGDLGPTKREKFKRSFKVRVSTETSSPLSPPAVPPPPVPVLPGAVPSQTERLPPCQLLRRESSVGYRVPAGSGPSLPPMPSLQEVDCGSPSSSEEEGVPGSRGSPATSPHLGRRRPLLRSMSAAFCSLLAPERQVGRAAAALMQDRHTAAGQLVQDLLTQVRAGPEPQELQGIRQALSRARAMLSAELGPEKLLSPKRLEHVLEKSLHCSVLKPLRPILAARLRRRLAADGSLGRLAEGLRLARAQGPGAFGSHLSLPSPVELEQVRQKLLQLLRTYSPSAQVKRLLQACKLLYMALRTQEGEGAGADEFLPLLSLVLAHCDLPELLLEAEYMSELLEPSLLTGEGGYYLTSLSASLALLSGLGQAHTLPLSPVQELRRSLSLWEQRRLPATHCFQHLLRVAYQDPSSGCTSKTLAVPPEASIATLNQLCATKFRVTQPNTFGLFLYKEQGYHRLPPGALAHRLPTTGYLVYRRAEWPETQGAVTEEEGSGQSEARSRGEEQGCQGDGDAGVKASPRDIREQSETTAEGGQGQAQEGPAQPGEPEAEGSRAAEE
LEDGF integ inh = blockers of LEDGF/p75-dependent integrase strand transfer – biochemical, TR-FRET, high throughput, primary screen. TR-FRET IN-LEDGF/p75 DNA integration, Eu/Cy5. inhibition, % at 3.7 µM. 370,000 tested, 0.64% active. HIV-1 integrase (with human LEDGF/p75);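 active means inhibition above the screen-wide mean plus 3 SD, cut at about 13% in these data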;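 further: signal is the Cy5 over europium emission ratio at 671 and 618 nm; 0% = plate median of compound wells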
TCR CD3 inh = inhibitors of human TCR-CD3 interaction, primary screen, biochemical, fluorescence, TAMRA-labeled TCR probe. T-cell receptor (TCR). inhibition, % at 9.4 µM. 360,000 tested, 0.37% active; in the data active means inhibition above about 19%;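 further: recombinant mutant TCR 2C K166C tagged with TAMRA read by polarization; 0% = receptor in buffer alone and 100% = receptor with positive control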
IN multimer act = HIV-1 IN multimer formation enhancers, counter-screen for LEDGF/p75 integration inhibitor project, biochemical, TR-FRET; shares compounds with LEDGF integ inh; TR-FRET HIV-1 integrase multimerization; activation, % at 7.7 µM; 2,000 tested, 17% active; AID 1053131, 2014; in the data active means activation above about 8.9%
TRFRET interf = TR-FRET optical interference artefacts, confirmation, artefact control for LEDGF/p75-dependent integration inhibitor project, biochemical, HIV-1 IN multimerization; shares compounds with LEDGF integ inh; TR-FRET optical interference counterscreen; inhibition, % at 7.7 µM; 2,000 tested, under 10 active; AID 1053135, 2014;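 active means inhibition above the mean over all tested compounds plus 3 SD, which no compound reached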;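 further: 0% = integrase with antibodies and DMSO and 100% = antibodies without integrase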
LEDGF integ conf = inhibitors of HIV-1 IN-LEDGF/p75 DNA integration, confirmation, biochemical, TR-FRET; shares compounds with LEDGF integ inh; TR-FRET LEDGF/p75-dependent HIV-1 integration; inhibition, % at 3.7 µM; 2,000 tested, 36% active; in the data active means inhibition above about 14%
An asterisk follows results filed as active; · = no result given.

SMILES	UHRF1 MBD2 ctr	MBD2 inh	Rin1-Abl PPI inh	LEDGF integ inh	TCR CD3 inh	IN multimer act	TRFRET interf	LEDGF integ conf
COc1cccc(-c2cnc(C(O)c3ccc(Cl)c(F)c3)[nH]2)c1 (stereo not drawn)	2.3	2.9	-1.3	-3.5	1.8	·	·	·
NS(=O)(=O)c1ccc2c(c1)C1C=CCC1C(C1CC=CCC1)N2 (stereo not drawn)	1.7	4.8	3.3	21.4*	1.0	1.6	-8.2	3.5
C=CCn1c(N)c(C(=O)Nc2ccccc2)c2nc3ccccc3nc21	-8.9	-5.0	-0.8	21.1*	3.8	1.9	-6.7	0.2
O=C(Cc1ccccc1)NC1(O)C(=O)c2ccccc2C1=O	-9.1	-7.7	4.0	4.8	1.0	·	·	·
O=S(=O)(c1ccc(NC(=S)N/N=C/c2ccc(O)c(O)c2)cc1)N1CCOCC1	11.7	0.2	-1.1	17.9*	8.0	1.3	-6.4	14.1*
CC1CCN(S(=O)(=O)c2ccc3c(c2)N(CC(=O)NCCN2C(C)CCCC2C)C(=O)CS3)CC1 (stereo not drawn)	1.1	-1.5	-1.9	-3.2	-0.9	·	·	·
Oc1ccc2c(c1)OCC1(O)Cc3cc(O)c(O)cc3C21 (stereo not drawn)	3.0	0.9	4.8	8.7	·	·	·	·
CO[C@@]12[C@@H]3N[C@@H]3CN1C1=C(C(=O)C(N)=C(C)C1=O)[C@@H]2COC(N)=O	9.3	-2.3	-13.7	15.3*	15.1	4.0	-20.2	7.0
COc1ccc(NC(=O)/C(C#N)=C\c2ccc(-c3cc(C(=O)O)ccc3C)o2)cc1	12.2	2.7	1.3	-0.8	7.5	·	·	·
O=C(C(=Cc1ccccc1)CN1CCCCC1)c1ccccc1	3.1	-0.9	-1.8	19.5*	7.4	1.1	-3.8	2.3
O=Cc1ccc(-c2cccs2)s1	1.5	-2.6	3.1	4.8	2.0	·	·	·
COc1ccc(C)cc1NC(=O)NNC(=O)c1ccoc1C	-2.3	-0.2	2.9	7.5	5.3	·	·	·
Cc1ccc(S(=O)(=O)NCC(=O)OC(C)C(=O)c2ccccc2)cc1 (stereo not drawn)	-3.9	-3.6	-1.6	22.6*	-3.2	0.3	-1.4	-2.6
C[C@H](CO)N1C[C@H](C)[C@@H](CN(C)S(=O)(=O)c2ccccc2F)Oc2ncc(Br)cc2C1=O	3.1	4.6	3.2	-4.3	-7.4	·	·	·
COC(=O)c1ccc(CN2C(=O)NC(CC(C)C)C2=O)cc1 (stereo not drawn)	24.5*	0.8	1.2	61.2*	-2.6	-1.3	4.5	-4.2
COC(=O)C1C(=O)C=C(Nc2ccc(F)cc2F)CC1c1ccc(OC)cc1 (stereo not drawn)	-3.9	1.9	0.5	-1.5	2.6	·	·	·
CC(=O)NS(=O)(=O)c1ccc(NS(=O)(=O)c2ccc3ccccc3c2)cc1	-1.4	3.3	-3.0	-0.5	4.8	·	·	·
C/C(=N\NC(=O)c1cc(-c2ccco2)nc2ccccc12)c1cccnc1	-2.4	-2.9	-0.8	63.7*	-2.5	1.1	-5.5	0.2
O=C(Nc1cccc(S(=O)(=O)N2CCCC2)c1)c1ccncc1	0.9	8.4	1.9	-0.6	1.8	·	·	·
Nc1cc(N)cc(C(=O)c2ccccc2)c1	-4.0	-11.9	-8.9	21.1*	-2.4	1.7	-8.6	-1.0
CC1=NN(c2ccccc2)C(=O)/C1=C/c1cccs1	17.6	9.8	-0.6	46.1*	-2.9	3.0	-10.8	-1.1
O=c1c2cc(Cl)ccc2oc2nc3n(c(=O)c12)CCCS3	-8.8	3.3	-3.1	22.5*	1.4	-1.5	7.5	26.8*
CNc1ccccc(C(=O)/C=C/c2ccccc2OC)c1=O	2.3	4.6	3.0	-1.1	3.0	·	·	·
Cc1ccc(C(C)NC(=O)c2cc3ccccc3oc2=O)cc1C (stereo not drawn)	0.4	0.4	-3.0	6.8	0.6	·	·	·
CCS(=O)(=O)N1CCC(C(=O)Oc2ccccc2OC)CC1	-0.6	-6.9	-3.0	21.7*	-7.6	1.1	-5.5	1.8
SMILES	UHRF1 MBD2 ctr	MBD2 inh	Rin1-Abl PPI inh	LEDGF integ inh	TCR CD3 inh	IN multimer act	TRFRET interf	LEDGF integ conf
Oc1ccc(/C=N/NC(=S)Nc2cccnc2)cc1O	-1.5	-9.2	-0.4	21.1*	24.2*	18.4*	-65.7	33.6*
S=c1[nH]nc(-c2ccncc2)n1/N=C/C=C/c1ccco1	14.5	-0.1	5.3	18.5*	4.0	5.3	-26.5	33.4*
CCOC(=O)[C@]12CCCC=C1N(Cc1ccccc1)C(=O)[C@H](CC(=O)N1CCCCCC1)C2	2.1	0.1	·	22.9*	-2.7	2.4	-12.1	-9.6
N#C/C(=N\Nc1cc(Cl)cc(Cl)c1)c1nnc2n1CCCCC2	2.8	5.9	-8.4	63.7*	-9.1	1.3	-6.5	4.9
NS(=O)(=O)c1cccc(NC(=O)c2cccc(-c3ccc(O)cc3)c2)c1	-1.6	-2.7	-3.1	17.7*	9.1	0.5	-2.2	-7.8
CCOc1ccc(Br)cc1/C(C)=N\NC1=NCCN1	-2.8	0.5	-1.1	-1.3	2.8	·	·	·
C=CCc1cc(C=Nc2ccc(N3CCOCC3)cc2)cc(OCC)c1O	1.8	-2.6	-0.8	24.6*	9.7	4.7	-16.8	-14.2
c1ccc(Oc2cc(-n3cncn3)ncn2)cc1	2.6	0.5	-4.1	1.1	-3.0	·	·	·
CCCNC(=O)N(C)C[C@H]1Oc2ncc(C#CCc3ccccc3)cc2C(=O)N([C@H](C)CO)C[C@H]1C	1.4	5.3	1.3	-0.5	4.0	·	·	·
COc1cccc(N(C)C(=O)[C@@H](C2CC2)[C@@H](O)c2ccc(Cl)cc2)c1	-2.6	-5.5	·	7.7	·	·	·	·
COc1ccccc1Cc1c(-c2ccc(C#N)cc2)nc2ccc(C)cn12	13.3	0.7	·	-2.1	0.7	·	·	·
CC(C)c1ccc(NC(=O)CCN2C(=O)[C@@H]3Cc4ccccc4CN3C2=O)cc1	2.0	1.8	0.7	-6.4	-1.4	·	·	·
C/C(=N\NC(=O)C1CCCN(S(=O)(=O)c2ccccc2)C1)c1ccncc1 (stereo not drawn)	-2.5	3.2	1.0	-0.1	7.2	·	·	·
Cn1cnnc1SCC(=O)c1cc2ccccc2o1	2.0	4.0	-5.8	1.6	-1.6	·	·	·
NC(=O)Cn1c(=O)n(CCC(=O)NCCSCc2ccccc2)c(=O)c2ccccc21	1.4	3.2	-1.4	63.9*	3.5	-1.9	9.7	1.1
